Assay results published in ChEMBL document CHEMBL1201862, “PubChem BioAssay data set” (2004).
Hit rate of the full screen: of about 310,000 compounds, about 11,000 (3.5%) were called active. About 8% were inconclusive and are not listed. The calls are words filed in the database; no cut-off is given here. This excerpt belongs to a sample that is enriched for actives.

Each molecule was assayed against Nuclear receptor ROR-gamma (Mus musculus) (UniProt P51450) (assay: VP16 counterscreen qHTS for inhibitors of ROR gamma transcriptional activity.).
Chain of Nuclear receptor ROR-gamma (Mus musculus) (P51450 whole entry): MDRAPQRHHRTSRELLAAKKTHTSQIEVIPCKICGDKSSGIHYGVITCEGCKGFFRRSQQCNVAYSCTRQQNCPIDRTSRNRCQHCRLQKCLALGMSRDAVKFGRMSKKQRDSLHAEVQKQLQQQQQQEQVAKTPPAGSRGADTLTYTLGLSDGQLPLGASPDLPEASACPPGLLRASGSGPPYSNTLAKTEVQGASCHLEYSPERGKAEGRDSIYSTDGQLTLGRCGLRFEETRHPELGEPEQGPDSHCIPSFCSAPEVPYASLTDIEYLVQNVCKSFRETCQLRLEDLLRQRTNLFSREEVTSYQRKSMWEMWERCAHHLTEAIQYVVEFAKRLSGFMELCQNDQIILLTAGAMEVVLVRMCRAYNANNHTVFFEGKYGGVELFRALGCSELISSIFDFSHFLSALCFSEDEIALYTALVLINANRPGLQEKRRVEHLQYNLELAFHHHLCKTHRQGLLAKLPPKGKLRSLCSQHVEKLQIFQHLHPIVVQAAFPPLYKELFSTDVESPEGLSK
Assay type: functional

Potency, active:
O=C(Oc1c(Cl)cc(Cl)c2cccnc12)c1cccc([N+](=O)[O-])c1 200 µM
COc1cccc2sc(Nc3nc(-c4ccccn4)cs3)nc12 355 µM
Cc1ccc(-n2c(C)cc(C(=O)COC(=O)c3cccnc3O)c2C)cc1 224 µM
O=C(N/N=C(\c1ccccc1)c1cccnc1)c1cccc(F)c1 891 µM
O=C(NC1CCCCCCC1)C1CCN(c2nc3ccccc3o2)CC1 631 µM
